In the supplement of paper PMC10720658:
± gives the standard deviation of the averaged measurements.

What follows are compounds tested on AEK1 (Tb927.3.2440) (assay: percent reduction in TR-FRET probe signal relative to DMSO control; higher = stronger displacement of ATP-site probe (binding)). Settings: 1 µM; incubation time 1 h.

SMILES | percent reduction in TR-FRET probe signal
CC(C)(O)CC(=O)NCCn1ccc2ncnc(Nc3ccc(Oc4cccc(C(F)(F)F)c4)c(Cl)c3)c21 | -2.36 ± 7.6%
COc1cc2ncnc(Nc3cccc(Cl)c3F)c2cc1OC(=O)N1CCN(C)C[C@H]1C | 9.77 ± 13%
CC(=O)c1c(C)c2cnc(Nc3ccc(N4CCNCC4)cn3)nc2n(C2CCCC2)c1=O.Cl | -16.8 ± 5.1%
C[C@@H]1COC(Nc2ccc3ncnc(Nc4ccc(OCc5nccs5)c(Cl)c4)c3c2)=N1 [Varlitinib] | 11.3 ± 2.9%
COc1cc2nccc(Oc3ccc(NC(=O)Nc4cc(C)on4)c(Cl)c3)c2cc1OC [Tivozanib (AV-951)] | -2.48 ± 4.1%
CCN(C)S(=O)(=O)Nc1ccc(F)c(C(=O)c2c[nH]c3ncc(-c4cnc(C5CC5)nc4)cc23)c1F | -1.7 ± 4%
CNC(=O)c1cc(Oc2ccc(NC(=O)Nc3ccc(Cl)c(C(F)(F)F)c3)c(F)c2)ccn1 [Regorafenib (BAY 73-4506)] | 11.5 ± 5.7%
CN1CCN(c2cccc(Nc3nc4c(-c5ccc(S(C)(=O)=O)cc5)cccn4n3)c2)CC1 | 7.3 ± 6.6%
COc1cc(N2CCC(N)CC2)ccc1Nc1ncc(Cl)c(-c2c[nH]c3ccccc23)n1 | 7.47 ± 4.6%
Cc1nc(N)sc1-c1ccnc(Nc2ccc(N3CCOCC3)cc2)n1 | 10.3 ± 6.7%
CC(C)(O)CNc1ncc(-c2ccnc(Nc3ccnc(Cl)c3)n2)c(CC2CC2)n1 | 4.25 ± 12%
NC[C@@](O)(c1ccc(Cl)cc1)c1ccc(-c2cn[nH]c2)cc1 | 11 ± 16%
Nc1ccc(C(=O)Nc2cccc(-c3nc(N4CCOCC4)c4oc5ncccc5c4n3)c2)cn1 | -7.4 ± 3%
CCc1cnn2c(NCc3ccc[n+]([O-])c3)cc(N3CCCC[C@H]3CCO)nc12 | -4.69 ± 4.1%
COc1cccc2cc(-c3nc([C@H]4CC[C@H](C(=O)O)CC4)n4ncnc(N)c34)[nH]c12 | -0.417 ± 9.2%
NC1(Cc2ccc(Cl)cc2)CCN(c2ncnc3[nH]ccc23)CC1 | 2.05 ± 3.4%
COc1ccc(S(=O)(=O)N(C(C)=O)c2ccccc2/C=C/c2cc[n+]([O-])cc2)cc1 | -0.117 ± 12%
COc1ccc2c(Oc3ccc(NC(=O)c4c(C)n(CC(C)(C)O)n(-c5ccccc5)c4=O)nc3)ccnc2c1 | 0.253 ± 6.4%
CCS(=O)(=O)Nc1ccc2c(c1)/C(=C(/Nc1ccc(CN3CCCCC3)cc1)c1ccccc1)C(=O)N2 [Hesperadin] | 97.4 ± 5.1%
CC(C)NC[C@@H](C(=O)N1CCN(c2ncnc3c2[C@H](C)C[C@H]3O)CC1)c1ccc(Cl)cc1 | 11.4 ± 8.1%
CC1=C(C(=O)Nc2cc3cn[nH]c3cc2F)C(c2ccc(C(F)(F)F)cc2)CC(=O)N1 (stereo unspecified) | -2.47 ± 11%
CO[C@H]1C[C@@H]2CC[C@@H](C)[C@@](O)(O2)C(=O)C(=O)N2CCCC[C@H]2C(=O)O[C@H]([C@H](C)C[C@@H]2CC[C@@H](O)[C@H](OC)C2)CC(=O)[C@H](C)/C=C(\C)[C@@H](O)[C@@H](OC)C(=O)[C@H](C)C[C@H](C)/C=C/C=C/C=C/1C [Rapamycin (Sirolimus)] | -8.37 ± 4.2%
C=CC(=O)Nc1cccc(Oc2nc(Nc3ccc(N4CCN(C)CC4)cc3)ncc2Cl)c1 | 1.06 ± 9.5%
Cc1ccc(-n2nc(C(C)(C)C)cc2NC(=O)Nc2ccc(OCCN3CCOCC3)c3ccccc23)cc1 [BIRB 796 (Doramapimod)] | 1.12 ± 5.4%
CS(=O)(=O)c1cccc(CNc2nc(Nc3ccc4c(c3)CCC(=O)N4)ncc2C(F)(F)F)c1 | 39.5 ± 13%
CN(C)CCOc1ccc(-c2nc(-c3ccncc3)c(-c3ccc4c(c3)CC/C4=N\O)[nH]2)cc1 | 3.05 ± 12%
